Source: PubChem BioAssay (NCI)
The panel holds about 83,000 compounds, 20% with a hit somewhere; the sample as a whole holds those more often.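 Activity criterion: percent growth below 10, measured after cells in 96-well plates were exposed to a single compound concentration for 48 hours.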 A number with no mark means an inactive call. Activity calls are given as the source filed them.

Columns and labels:
Assay in all cases: NCI-60 one-dose screen, 48 h (100 = growth as untreated, 0 = no growth, -100 = all killed)
HCT-15 colon = settings: 10 µM unless noted
HT29 colon = settings: 10 µM unless noted
SNB-75 CNS = settings: 10 µM unless noted
SNB-19 CNS = settings: 10 µM unless noted
U251 CNS = settings: 10 µM unless noted
PC-3 prostate = settings: 10 µM unless noted
SK-MEL-5 melanoma = settings: 10 µM unless noted
UACC-62 melanoma = settings: 10 µM unless noted
LOX IMVI melanoma = settings: 10 µM
SK-MEL-28 melanoma = settings: 10 µM unless noted
SN12C renal = settings: 10 µM unless noted
UO-31 renal = settings: 10 µM unless noted
TK-10 renal = settings: 10 µM unless noted
CAKI-1 renal = settings: 10 µM unless noted
A498 renal = settings: 10 µM unless noted
CCRF-CEM leukemia = settings: 10 µM unless noted
MOLT-4 leukemia = settings: 10 µM unless noted
ACHN renal = settings: 10 µM unless noted
SK-MEL-2 melanoma = settings: 10 µM unless noted
EKVX NSCLC = settings: 10 µM unless noted

| SMILES | growth (HCT-15 colon) | growth (HT29 colon) | growth (SNB-75 CNS) | growth (SNB-19 CNS) | growth (U251 CNS) | growth (PC-3 prostate) | growth (SK-MEL-5 melanoma) | growth (UACC-62 melanoma) | growth (LOX IMVI melanoma) | growth (SK-MEL-28 melanoma) | growth (SN12C renal) | growth (UO-31 renal) | growth (TK-10 renal) | growth (CAKI-1 renal) | growth (A498 renal) | growth (CCRF-CEM leukemia) | growth (MOLT-4 leukemia) [%] | growth (ACHN renal) | growth (SK-MEL-2 melanoma) | growth (EKVX NSCLC) |
| --- | --- | --- | --- | --- | --- | --- | --- | --- | --- | --- | --- | --- | --- | --- | --- | --- | --- | --- | --- | --- |
| C=C1SC(=Nc2c(C)cccc2C)N(c2nc(Cl)nc(Cl)n2)C12CCCCC2 | 109% | 108% | 96.7% | 108% | 102% | 99.3% | 84.2% | 105% | 104% | 104% | 107% | 75.6% | 108% | 96.6% | 113% | 95.9% | 95.5 |  |  |  |
| COc1ccc(/C=N/NC(=O)COCC(=O)N/N=C/c2ccc(OC)cc2)cc1 | 97.8% | 130% | 88.6% | 110% | 96.2% | 88.8% | 97.9% | 101% | 102% | 100% | 99% | 92.5% | 115% | 98.8% | 85.6% | 86.8% | 98.3 | 97.2% |  |  |
| COc1ccc(/C=C\C(=O)/C=C/c2ccc(OC)cc2)cc1 | -13.7% (active) | 49.3% | 103% | 89.3% | 63.8% | 62.3% | 91.7% | 70.4% |  | 106% | 90.3% | 69.1% | 116% | 87.5% | 174% | 37.4% | 68.2 | 95.5% | 123% | 93.2% |
| CC(=O)NCNC(C)=O | 101% | 111% | 92.4% | 107% | 103% | 88.9% | 102% | 112% | 113% | 107% | 109% |  | 115% | 102% | 113% | 93.3% | 87.9 | 100% |  |  |
| Nc1ccc2c(c1)Cc1cc(N)c(N)cc1-2 | 108% | 95.9% | 96% | 95.6% | 86% | 96.3% | 93.4% | 94% |  | 107% | 93.3% | 91.4% | 119% | 102% | 98.8% | 105% |  | 101% | 88.8% | 88.6% |
| COC1C(=O)CCC2(CO2)C1(O)C1(C)OC1CCC(C)C (stereo not given) | 56.4% | 60.3% | 77.5% | 51.5% | 42.3% | 74.6% | 64.6% | 70.4% | 50.3% |  | 74.9% | 48.7% | 119% | 71.4% | 113% | 70.4% | 94 | 72.1% | 78.7% | 76.2% |
| CCN(C(=O)Nc1ccccc1Cl)c1ccccc1 | 94.1% | 101% | 117% | 103% | 96.8% | 94.6% | 101% | 104% |  | 113% | 113% | 91.4% | 121% | 96.2% | 102% | 110% |  | 96.2% | 114% | 111% |
| COC(=O)Cc1cc(COC(C)=O)ccc1C | 106% | 96.6% | 97.8% | 113% | 109% | 92.6% | 110% | 104% | 108% | 113% | 114% | 81.3% | 88.5% | 116% | 95.4% | 96.1% | 98.4 | 103% |  |  |
| O=C(OCC1CCCO1)c1ccc([N+](=O)[O-])cc1 (stereo not given) | 104% | 108% | 85.8% | 102% | 91.7% | 88.4% | 104% | 99.8% |  | 108% | 95.3% | 86.9% | 99.4% | 106% | 82.2% | 94.2% | 101 | 104% | 103% | 106% |
| CC(c1ccccc1)N1C(=O)CSC1=S (stereo not given) | 9.14% (active) | 1.08% (active) | 19.9% | 104% | 17.3% | 45.2% | 34.8% | 34.5% |  | 46.9% | 62.4% | 49.2% | 42.3% | 61.1% | 78.1% | 63.8% | 28.3 | 50.7% | 1.02% (active) | 52.1% |
| Cc1c(-c2ccc(C3CCCCC3)cc2)nc2ccc(F)cc2c1C(=O)O | 25.1% | 31.6% | 62.7% | 61.7% | 44.2% | 44.9% | 32.9% | 43.3% | 8.7% (active) | 60.8% | 45.2% | 34.3% | 74.7% | -2.23% (active) | 89.7% | 35.7% | 15.2 | 43% |  |  |
| C=CCC(OC(C)=O)c1ccc(C(C)C)cc1 (stereo not given) | 107% | 92.5% | 102% | 101% | 122% | 99.1% | 117% | 105% | 104% | 120% | 104% | 84.9% | 96.4% | 121% | 87.3% | 102% | 105 | 108% |  |  |
| c1ccc2c(NCCCN3CCN(CCCNc4c5ccccc5nc5ccccc45)CC3)c3ccccc3nc2c1 | 2.79% [100 µM] (active) | -37.3% [100 µM] (active) | -91% [100 µM] (active) | -21.1% [100 µM] (active) | -19.4% [100 µM] (active) | -33.1% [100 µM] (active) | -70.3% [100 µM] (active) | -88.5% [100 µM] (active) |  | -72.3% [100 µM] (active) | -35.9% [100 µM] (active) | -27.6% [100 µM] (active) | -9.59% [100 µM] (active) | -15.5% [100 µM] (active) | -31.9% [100 µM] (active) | -0.0236% [100 µM] (active) |  | -60.9% [100 µM] (active) | -76.8% [100 µM] (active) | -48.6% [100 µM] (active) |
| Nc1cc2c(cc1Cl)C(=O)c1ccccc1C2=O | 70.6% | 83.8% | 30.9% | 36.2% | -34.1% (active) | 72.5% | 91.9% | 73.2% |  | 101% | 34% | -15% (active) | 33.8% | 41.5% | 103% | 80.5% | 85.8 | 3.29% (active) | 111% | 42.5% |
| O=C(O)c1cccc(-n2ncc(Cl)c(Cl)c2=O)c1 | 98.5% | 113% | 81.1% | 102% | 101% | 88.7% | 98% | 97.2% | 92.2% | 102% | 100% | 107% | 154% | 98.6% | 113% | 98.3% | 96.5 | 106% |  |  |
| Cc1cc(CC(=O)NCCO)n(CCO)c(=O)c1 | 109% | 98.3% | 95.3% | 103% | 97.9% | 104% | 104% | 105% |  | 118% | 103% | 94.4% | 94.1% | 101% | 89.4% |  |  | 106% | 109% | 93.7% |
